High-throughput results from PubChem.
LYP act – activators of human LYP (PTPN22) phosphatase. recombinant LYP, DiFMUP fluorescence; 0 = plate median, 100 = signal doubled. activation, % at 2 µM. Q9Y2R2. 0.11% of 96,000 active. AID 697;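 active = activation at 2 µM above a set limit, the mean plus 5 SD, cut at about 37% in these data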
Target sequence (Q9Y2R2 whole entry, looked up): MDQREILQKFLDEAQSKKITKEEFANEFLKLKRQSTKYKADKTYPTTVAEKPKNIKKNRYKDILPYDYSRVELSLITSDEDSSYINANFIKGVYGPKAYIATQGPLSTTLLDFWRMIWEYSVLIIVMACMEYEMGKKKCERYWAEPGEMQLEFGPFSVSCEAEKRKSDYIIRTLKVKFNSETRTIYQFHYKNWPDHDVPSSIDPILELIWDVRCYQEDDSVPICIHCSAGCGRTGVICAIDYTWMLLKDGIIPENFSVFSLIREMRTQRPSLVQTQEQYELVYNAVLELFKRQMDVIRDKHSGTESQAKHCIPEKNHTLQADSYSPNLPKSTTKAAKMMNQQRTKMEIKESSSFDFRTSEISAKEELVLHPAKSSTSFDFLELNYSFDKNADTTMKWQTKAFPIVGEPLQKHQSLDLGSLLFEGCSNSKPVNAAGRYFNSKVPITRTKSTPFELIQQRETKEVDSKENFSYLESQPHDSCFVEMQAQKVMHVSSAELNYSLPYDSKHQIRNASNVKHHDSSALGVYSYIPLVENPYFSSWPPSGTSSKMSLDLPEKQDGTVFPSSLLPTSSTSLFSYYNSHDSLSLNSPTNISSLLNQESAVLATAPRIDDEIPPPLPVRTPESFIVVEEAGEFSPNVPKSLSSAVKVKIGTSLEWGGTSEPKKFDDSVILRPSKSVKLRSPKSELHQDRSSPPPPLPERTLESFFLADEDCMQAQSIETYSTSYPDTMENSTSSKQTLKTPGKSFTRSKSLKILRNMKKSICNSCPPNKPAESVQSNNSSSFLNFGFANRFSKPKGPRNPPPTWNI
MRP resist rev – compounds reversing MRP-mediated drug resistance | H69AR cells + 2 uM doxorubicin, CellTiter-Glo, 72 h | differential viability (reversal), % at 10 µM | 0.04% of 85,000 active | AID 602;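 active = viability drop by adding the cancer drug above about 55%, with treated viability meeting a 40% cutoff, limit read from the data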;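 also: viability without doxorubicin minus viability with 2 µM doxorubicin for each compound; larger differential means the compound sensitizes cells more to doxorubicin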
FAK blocker – blocks human focal adhesion kinase activity; biochemical FAK kinase activity assay; Q05397; inhibition, %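 (tested at 7 µM)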; 0.84% of 97,000 active; AID 727;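 also: 0% = DMSO and 100% = reference compound high control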
MRP1 act – activators of MRP-1. H69AR cells + doxorubicin, viability rescue, CellTiter-Glo. viability increase, % at 10 µM. 0.61% of 140,000 active;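 active = viability gain under doxorubicin at or above a set limit, the compound median plus 3 SD, cut at about 4.7% in these data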;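 also: MRP-1 overexpressing cells given doxorubicin 25 µM after compound pretreatment; 18-22 h compound pretreatment then 72 h with doxorubicin before readout; 0% = doxorubicin-only wells and 100% = vehicle-treated cells without doxorubicin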
LYP inh 2 – LYP (human) phosphatase inhibition | recombinant LYP catalytic domain, DiFMUP fluorescence | inhibition, % at 2 µM | 0.21% of 96,000 active;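 active = inhibition at 2 µM at or above a set limit, the screen mean plus 3 SD, cut at about 24% in these data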;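 also: 0% = DMSO with enzyme and 100% = enzyme fully blocked by orthovanadate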
PLAP activator – activates human placental alkaline phosphatase; P05187; purified PLAP enzyme, luminescent substrate read-out; active compounds read high; activation fold at 20 µM; 1.2% of 96,000 active; in the data active = activation fold above about 2
PTPN22 act conf – LYP (PTPN22) phosphatase activation confirmation. shares compounds with LYP act. Recombinant LYP, DIFMUP fluorescence; zero set by plate's median compound well. activation, % at 2 µM. 100 tested, under 10 active; call rule not given here
FAK inh conf – FAK (human) inhibition confirmed; shares compounds with FAK blocker; FAK kinase biochemical inhibition assay; inhibition, % at 7 µM; 28% of 750 active
* = called active by the depositor; . = not tested or not shown. Only some compounds are listed: those with a hit (about 2.2% of all), similar ones and a draw of the others. Rule as the data show it, unless noted: active = inhibition above about 19%; inactive = the rest.

SMILES	LYP act	MRP resist rev	FAK blocker	MRP1 act	LYP inh 2	PLAP activator	PTPN22 act conf	FAK inh conf
Fc1ccc(NC(=S)NCc2cccs2)cc1	.	.	.	-3.8	.	.	.	.
O=C(CSc1nc2ccccc2[nH]1)Nc1ccc2c(c1)OCCO2	-9.6	0.2	1.7	-0.7	7.2	1.5	.	.
CC(C)(C)NC(=O)C(c1c[nH]c2ccccc12)N(C(=O)Cn1nnc(-c2ccc(Cl)cc2)n1)c1ccccc1F (stereo not given)	.	.	.	-1.3	.	.	.	.
COC(=O)CSc1cc(C)nc2ccc(OC)cc12	0.6	7.5	18.8*	-2.8	1.1	0.9	.	1.1
CC(C)(C)c1nc(SCC(=O)Nc2ccc(N3CCOCC3)cc2)c2ccccc2n1	-0.8	-12.3	31.9*	-5.5	2.2	1.1	.	15.0
Cc1ccc(S(=O)(=O)c2nc(-c3cccs3)oc2NCCCN(C)C)cc1	.	.	.	0.2	.	.	.	.
O=C1NCCc2c1[nH]c1c(Cl)ccc(Cl)c21	-4.9	1.9	73.5*	-4.7	3.2	0.9	.	61.7*
COc1ccccc1NC(=O)c1nn(-c2ccccc2)ccc1=O	-15.9	.	1.7	0.0	18.7	0.9	.	.
O=C(Nc1ccccc1C(F)(F)F)c1cc2ncc(CCCl)cn2n1	.	.	.	-1.2	.	.	.	.
Cc1ccc(C)n1Cc1ccc(C(=O)O)cc1	-7.0	16.3	78.3*	0.2	1.7	1.5	.	-4.3
COc1ccc(-n2cnnc2SCC(=O)NC2CCCc3ccccc32)cc1 (stereo not given)	.	.	.	-2.6	.	.	.	.
Clc1ccc(OCc2nn3c(-c4ccco4)nnc3s2)c(Cl)c1	-10.7	-33.7	38.8*	0.6	11.8	1	.	18.5
Cc1cc2c(N=NC(=O)C3CC3c3ccccc3)c(O)[nH]c2cc1Br (stereo not given)	.	.	.	-3.7	.	.	.	.
Cc1ccccc1NC(=O)CN(c1ccc(F)cc1)S(C)(=O)=O	7.7	10.7	2.0	-2.3	-9.0	1	.	.
Cc1ccc(Cl)cc1NC(=O)c1cccc(OC(F)F)c1	40.2*	.	1.5	-0.3	-46.2	0.7	6.6	.
CCc1ccccc1N(CC(=O)NCc1ccco1)C(=O)c1snc(C(N)=O)c1N	2.5	-11.8	40.8*	-4.3	-4.6	1.3	.	14.9
c1cncc(-c2nc3ccccc3[nH]2)c1	-10.1	.	27.7*	-1.7	14.3	0.9	.	3.1
CSc1nc(-c2ccccc2)nn1C(=O)c1ccccc1	52.4*	.	3.7	0.6	-48.0	0.9	-1.5	.
O=C(Nc1ccc2c(c1)CCC2)C1CCCN(c2ncccn2)C1 (stereo not given)	2.1	-14.5	-10.2	-2.1	-3.2	1.1	.	.
COC(=O)C1CCN(C(=O)COC(=O)c2n[nH]c3ccccc23)CC1	-2.8	5.6	-2.8	-2.3	1.3	.	.	.
Cc1ccccc1NC(=O)Cn1nnc(S(=O)(=O)c2ccc(C(C)(C)C)cc2)c1N	.	.	.	-4.2	.	.	.	.
O/N=C/c1cc(Br)ccc1OCc1ccc(F)cc1	1.0	.	17.7	.	5.1	.	.	.
CCC(=O)Nc1ccc(S(=O)(=O)Nc2cc(C)on2)cc1	11.7	.	33.6*	-1.6	-11.0	1	.	0.1
CC(C(=O)NC1CCCC1)N(Cc1ccc2c(c1)OCO2)C(=O)c1snc(C(N)=O)c1N (stereo not given)	42.4*	-18.8	4.7	-2.2	-44.0	0.8	-0.5	.
O=C(CCCC(=O)N(CC(=O)NC1CCCC1)Cc1ccc(F)cc1)Nc1ccccn1	37.9*	22.4	-1.1	-2.8	-41.3	1.7	-4.1	.
SMILES	LYP act	MRP resist rev	FAK blocker	MRP1 act	LYP inh 2	PLAP activator	PTPN22 act conf	FAK inh conf
Cc1ccc(-c2nc(CCN3C(=O)c4ccccc4C3=O)cs2)cc1	47.8*	.	0.2	1.0	-44.2	0.8	5.4	.
COc1ccc(NC(C)=O)cc1NC(=O)CCn1c(=O)sc2ccccc21	40.0*	-1.4	-0.2	-3.3	-38.7	.	3.4	.
COc1ccccc1N1CCN(S(=O)(=O)c2ccc3c4c(cccc24)C(=O)N3C)CC1	0.2	13.6	4.0	-0.1	-5.4	1.2	.	.
N#C/C(=N\Nc1ccccc1Cl)C(=O)c1ccccc1	6.4	.	-2.2	-2.0	-2.1	1	.	.
C=CCSc1nc(-c2ccccc2)c(C#N)c(=O)[nH]1	2.9	13.4	-7.8	1.0	-4.6	1.3	.	.
C=C1CC(C(=O)N/N=C/c2ccccc2)C1	.	.	.	-1.4	.	.	.	.
CC(=O)Nc1ccc(S(=O)(=O)N2CCSC2c2ccc(Cl)cc2)cc1 (stereo not given)	38.3*	2.3	0.3	-0.5	-39.9	0.9	4.7	.
O=C1CC(c2ccc(Cl)cc2)SC(N(c2ccccc2)c2ccccc2)=N1 (stereo not given)	.	.	.	-4.1	.	.	.	.
CC1CCN(C(=O)N2c3ccccc3Sc3ccccc32)CC1	-6.2	18.7	-0.7	-1.4	5.1	1	.	.
c1cncc(-c2nc(NCc3ccco3)c3ccccc3n2)c1	10.8	-25.8	18.8*	-4.7	-10.9	0.8	.	8.6
CCOc1ccc(S(=O)(=O)N(CC(=O)O)c2ccc(C)cc2)cc1	37.8*	-7.1	-4.6	0.7	-41.8	1.3	-11.8	.
CCOCc1nnc(NC(=O)CSCc2ccccc2)s1	42.0*	8.7	-4.5	-2.4	-41.2	1.3	-1.0	.
Cc1cc(Cl)ccc1OCc1n[nH]c(=S)n1C1CCCCC1	-4.1	-25.5	4.4	1.6	4.0	1.3	.	.
COc1ccc(CN(C(=S)Nc2ccccc2)C2CC(=O)N(c3ccccc3)C2=O)cc1 (stereo not given)	.	.	.	-4.7	.	.	.	.
O=c1c(O)c(-c2cccs2)oc2ccccc12	6.5	-12.8	23.3*	-3.6	-4.0	1.1	.	11.9
O=C(Nc1ccc2c(c1)OCCO2)C1CCCN(S(=O)(=O)c2cccc3nsnc23)C1 (stereo not given)	41.5*	-8.3	0.8	-0.5	-47.1	1	-5.1	.
CCOC(=O)c1ccc(NC(=O)CSc2nc(C)cc(=O)[nH]2)cc1	-3.2	27.1	20.3*	-2.0	3.7	1	.	4.8
CCOC(=O)c1cnn(-c2nc(-c3ccc(F)cc3)cs2)c1C(F)(F)F	40.1*	.	-4.2	-0.7	-34.5	0.7	-3.0	.
COc1ccccc1NC(=O)c1ccc(NC(=O)CSc2nncn2C)cc1	.	.	.	-1.0	.	.	.	.
OC(COc1ccc(C2C=CCC2)cc1)CN1CCCCC1 (stereo not given)	-13.0	8.8	21.6*	-2.5	10.5	1.2	.	7.7
CN(C)S(=O)(=O)N(CC(=O)Nc1ccccc1F)c1ccccc1	39.1*	.	1.1	-2.9	-38.4	.	-4.1	.
Oc1ccc(Br)cc1/C=N/n1cnc2ccccc21	-1.4	.	19.0*	-4.7	0.9	1.1	.	5.6
O=C(Nc1ccccc1)c1ccsc1	.	.	.	-2.2	.	.	.	.
COC(=O)c1ccc(C)c(NS(=O)(=O)c2ccc3c(c2)OCCO3)c1	41.7*	-21.0	-4.3	-1.1	-38.1	1.4	-0.9	.
